Data from PMC11062922 (Nature Chemical Biology, 2023).
Where two headings read alike, the source gives them in different places.

Tests used:
Parameters in all cases: species or system human, MV4-11 + K-562 + COLO205 + SK-N-BE2 + OVCAR-8
[1] = test system: BMPR2; conditions: read-out: apparent Kd; compound concentrations: 100 nM and 1000 nM (sheet 'Samples'), CATDS: 6.92108143191002E-2; n = 1
[2] = test system: CDC7; conditions: read-out: apparent Kd; compound concentrations: 100 nM and 1000 nM (sheet 'Samples'), CATDS: 7.2811960251287902E-2; n = 1
[3] = test system: CLK1; conditions: read-out: apparent Kd; compound concentrations: 100 nM and 1000 nM (sheet 'Samples'), CATDS: 6.6251473023667004E-2; n = 1
[4] = test system: CLK4; conditions: read-out: apparent Kd; compound concentrations: 100 nM and 1000 nM (sheet 'Samples'), CATDS: 8.9206642022587504E-2; n = 1
[5] = test system: CSNK2A1;CSNK2A3; conditions: read-out: apparent Kd; compound concentrations: 100 nM and 1000 nM (sheet 'Samples'), CATDS: 8.9230390485803696E-2; n = 1
[6] = test system: CSNK2A2; conditions: read-out: apparent Kd; compound concentrations: 100 nM and 1000 nM (sheet 'Samples'), CATDS: 7.4198005881570203E-2; n = 1
[7] = test system: GAK; conditions: read-out: apparent Kd; compound concentrations: 100 nM and 1000 nM (sheet 'Samples'), CATDS: 0.232195819387676; n = 1
[8] = test system: JAK1; conditions: read-out: apparent Kd, compound concentrations: 100 nM and 1000 nM (sheet 'Samples'), n = 1
[9] = test system: PI4KB; conditions: read-out: apparent Kd; compound concentrations: 100 nM and 1000 nM (sheet 'Samples'), CATDS: 0.18235028668709399; n = 1
[10] = test system: PIK3C2B; conditions: read-out: apparent Kd; compound concentrations: 100 nM and 1000 nM (sheet 'Samples'), CATDS: 7.7184460843741698E-2; n = 1
[11] = test system: RIOK2; conditions: read-out: apparent Kd; compound concentrations: 100 nM and 1000 nM (sheet 'Samples'), CATDS: 5.9872886906535798E-2; n = 1
[12] = test system: TNIK; conditions: read-out: apparent Kd, compound concentrations: 100 nM and 1000 nM (sheet 'Samples'), n = 1
[13] = test system: AURKB; conditions: read-out: apparent Kd, compound concentrations: 100 nM and 1000 nM (sheet 'Samples'), n = 1
[14] = test system: BMP2K; conditions: read-out: apparent Kd, n = 1
[15] = test system: MYLK3; conditions: read-out: apparent Kd; compound concentrations: 100 nM and 1000 nM (sheet 'Samples'), CATDS: 0.39880703654606497; n = 1
[16] = test system: CDKL5; conditions: read-out: apparent Kd; compound concentrations: 100 nM and 1000 nM (sheet 'Samples'), CATDS: 7.5707148377712405E-2; n = 1
[17] = test system: FLT3; conditions: read-out: apparent Kd, compound concentrations: 100 nM and 1000 nM (sheet 'Samples'), n = 1
[18] = test system: GSK3A; conditions: read-out: apparent Kd; compound concentrations: 100 nM and 1000 nM (sheet 'Samples'), CATDS: 8.1333822841740205E-2; n = 1
[19] = test system: GSK3B; conditions: read-out: apparent Kd; compound concentrations: 100 nM and 1000 nM (sheet 'Samples'), CATDS: 7.5519353695847294E-2; n = 1
[20] = test system: HSPE1; conditions: read-out: apparent Kd; compound concentrations: 100 nM and 1000 nM (sheet 'Samples'), CATDS: 0.31901289007405398; n = 1
[21] = test system: ICK; conditions: read-out: apparent Kd; compound concentrations: 100 nM and 1000 nM (sheet 'Samples'), CATDS: 5.8957301425707501E-2; n = 1
[22] = test system: MAPK9; conditions: read-out: apparent Kd; compound concentrations: 100 nM and 1000 nM (sheet 'Samples'), CATDS: 5.8843363107673401E-2; n = 1
[23] = test system: NUAK1; conditions: read-out: apparent Kd; compound concentrations: 100 nM and 1000 nM (sheet 'Samples'), CATDS: 6.5408557388510299E-2; n = 1
[24] = test system: PGK1; conditions: read-out: apparent Kd; compound concentrations: 100 nM and 1000 nM (sheet 'Samples'), CATDS: 0.33349072490792903; n = 1
[25] = test system: PKM; conditions: read-out: apparent Kd; compound concentrations: 100 nM and 1000 nM (sheet 'Samples'), CATDS: 6.2556323198701705E-2; n = 1
[26] = test system: FECH; conditions: read-out: apparent Kd; compound concentrations: 100 nM and 1000 nM (sheet 'Samples'), CATDS: 9.1141958763267306E-2; n = 1
[27] = test system: FRK; conditions: read-out: apparent Kd; compound concentrations: 100 nM and 1000 nM (sheet 'Samples'), CATDS: 0.20541048122338901; n = 1
[28] = test system: HCK; conditions: read-out: apparent Kd; compound concentrations: 100 nM and 1000 nM (sheet 'Samples'), CATDS: 0.153376634791901; n = 1
[29] = test system: LCK; conditions: read-out: apparent Kd; compound concentrations: 100 nM and 1000 nM (sheet 'Samples'), CATDS: 0.126638477949608; n = 1
[30] = test system: LYN; conditions: read-out: apparent Kd; compound concentrations: 100 nM and 1000 nM (sheet 'Samples'), CATDS: 0.11348132537540701; n = 1
[31] = test system: MAP2K5; conditions: read-out: apparent Kd; compound concentrations: 100 nM and 1000 nM (sheet 'Samples'), CATDS: 9.4476183920835705E-2; n = 1
[32] = test system: TNK2; conditions: read-out: apparent Kd; compound concentrations: 100 nM and 1000 nM (sheet 'Samples'), CATDS: 0.38594497215225099; n = 1
[33] = test system: IKBKE; conditions: read-out: apparent Kd; compound concentrations:100 nM and 1000 nM (sheet 'Samples'); n = 1
[34] = test system: PIK3C3; conditions: read-out: apparent Kd; compound concentrations:100 nM and 1000 nM (sheet 'Samples'); n = 1
[35] = test system: TBK1; conditions: read-out: apparent Kd; compound concentrations:100 nM and 1000 nM (sheet 'Samples'); n = 1
[36] = test system: MAP3K1; conditions: read-out: apparent Kd; compound concentrations:100 nM and 1000 nM (sheet 'Samples'); n = 1
[37] = test system: MAP4K5; conditions: read-out: apparent Kd; compound concentrations:100 nM and 1000 nM (sheet 'Samples'); n = 1
[38] = test system: NUAK2; conditions: read-out: apparent Kd; compound concentrations:100 nM and 1000 nM (sheet 'Samples'); n = 1
[39] = test system: PLK1; conditions: read-out: apparent Kd; compound concentrations:100 nM and 1000 nM (sheet 'Samples'); n = 1
[40] = test system: STK10; conditions: read-out: apparent Kd; compound concentrations:100 nM and 1000 nM (sheet 'Samples'); n = 1
[41] = test system: AURKA; conditions: read-out: apparent Kd; compound concentrations: 100 nM and 1000 nM (sheet 'Samples'), CATDS: 7.2956934491261893E-2; n = 1
[42] = test system: EPHB6; conditions: read-out: apparent Kd; compound concentrations: 100 nM and 1000 nM (sheet 'Samples'), CATDS: 7.4696774901665194E-2; n = 1
[43] = test system: FER; conditions: read-out: apparent Kd; compound concentrations: 100 nM and 1000 nM (sheet 'Samples'), CATDS: 5.6438447882713398E-2; n = 1
[44] = test system: FES; conditions: read-out: apparent Kd; compound concentrations: 100 nM and 1000 nM (sheet 'Samples'), CATDS: 5.2113476135959902E-2; n = 1
[45] = test system: FLT4; conditions: read-out: apparent Kd; compound concentrations: 100 nM and 1000 nM (sheet 'Samples'), CATDS: 0.232544079130999; n = 1
[46] = test system: IRAK3; conditions: read-out: apparent Kd; compound concentrations: 100 nM and 1000 nM (sheet 'Samples'), CATDS: 5.7923631136655801E-2; n = 1
[47] = test system: MET; conditions: read-out: apparent Kd; compound concentrations: 100 nM and 1000 nM (sheet 'Samples'), CATDS: 6.0904662121703403E-2; n = 1
[48] = test system: MST1R; conditions: read-out: apparent Kd; compound concentrations: 100 nM and 1000 nM (sheet 'Samples'), CATDS: 5.5385881905980802E-2; n = 1
[49] = test system: PDGFRB; conditions: read-out: apparent Kd; compound concentrations: 100 nM and 1000 nM (sheet 'Samples'), CATDS: 5.6967263110053901E-2; n = 1
[50] = test system: PLK4; conditions: read-out: apparent Kd; compound concentrations: 100 nM and 1000 nM (sheet 'Samples'), CATDS: 9.5800604648041798E-2; n = 1
[51] = test system: TNK1; conditions: read-out: apparent Kd; compound concentrations: 100 nM and 1000 nM (sheet 'Samples'), CATDS: 0.119940011708452; n = 1
[52] = test system: BUB1; conditions: read-out: apparent Kd; compound concentrations:100 nM and 1000 nM (sheet 'Samples'); n = 1
[53] = test system: MAPK14; conditions: read-out: apparent Kd; compound concentrations:100 nM and 1000 nM (sheet 'Samples'); n = 1

COC(=O)c1ccc2c(c1)C(=Cc1cc(Br)c(O)c(Br)c1)C(=O)N2 [GW405841X]
potency estimated from few doses [1]: 1220 nM
potency estimated from few doses [2]: 1070 nM
potency estimated from few doses [3]: 1380 nM
potency estimated from few doses [4]: 668 nM
potency estimated from few doses [5]: 667 nM
potency estimated from few doses [6]: 1020 nM
potency estimated from few doses [7]: 138 nM
potency estimated from few doses ([8]; CATDS: 8.5496102279709801E-2): 731 nM
potency estimated from few doses [9]: 194 nM
potency estimated from few doses [10]: 924 nM
potency estimated from few doses [11]: 1910 nM
potency estimated from few doses ([12]; CATDS: 7.3078421719639103E-2): 1060 nM

Cn1ccc2ncnc(Oc3ccc(Nc4nc5ccccc5[nH]4)cc3)c21 [TPKI-72]
potency estimated from few doses ([13]; CATDS: 1): 617 nM

Nc1cccc(-c2ccc3c(N)n[nH]c3c2)c1 [GSK2193613A]
potency estimated from few doses ([14]; compound concentrations: 100 nM and 1000 nM (sheet 'Samples'), CATDS: 0.35520277596049099): 1270 nM
potency estimated from few doses [15]: 1020 nM
potency estimated from few doses ([12]; CATDS: 0.27194394843596698): 2310 nM

Cc1ccc2c(c1)c(C1=C(c3cn(C)c4ccccc34)C(=O)NC1=O)cn2C [RO0317510-000]
potency estimated from few doses ([14]; compound concentrations: 100 nM and 1000 nM (sheet 'Samples'), CATDS: 7.6838434423815494E-2): 783 nM
potency estimated from few doses [16]: 815 nM
potency estimated from few doses ([17]; CATDS: 9.6631146746451402E-2): 449 nM
potency estimated from few doses [18]: 676 nM
potency estimated from few doses [19]: 820 nM
potency estimated from few doses [20]: 48.4 nM
potency estimated from few doses [21]: 1800 nM
potency estimated from few doses ([8]; CATDS: 9.4979881318968506E-2): 467 nM
potency estimated from few doses [22]: 1810 nM
potency estimated from few doses [23]: 1250 nM
potency estimated from few doses [24]: 45.2 nM
potency estimated from few doses [25]: 1450 nM

Cc1ccc(C(=O)Nc2ccc(Nc3ccnc4cc(-c5nccs5)ccc34)cc2O)cc1.Cl [GW494702A]
potency estimated from few doses ([13]; CATDS: 8.5065344981926597E-2): 1430 nM
potency estimated from few doses [26]: 1090 nM
potency estimated from few doses [27]: 152 nM
potency estimated from few doses [28]: 267 nM
potency estimated from few doses [29]: 412 nM
potency estimated from few doses [30]: 547 nM
potency estimated from few doses [31]: 956 nM
potency estimated from few doses [32]: 55.9 nM

CC(C)(C)OC(=O)NC1CCCN(c2cc(-c3ccc4c(N)n[nH]c4c3)nc(N)n2)C1 (stereo not shown) [GSK2286096A]
potency estimated from few doses ([13]; CATDS: 0.30892280218859702): 105 nM
potency estimated from few doses [33]: 78.7 nM
potency estimated from few doses [34]: 978 nM
potency estimated from few doses [35]: 129 nM

C[C@@H](Oc1cc(-n2cnc3ccc(OCC4CCN(C)CC4)cc32)sc1C(N)=O)c1ccccc1C(F)(F)F [GSK326090A]
potency estimated from few doses ([14]; compound concentrations:100 nM and 1000 nM (sheet 'Samples')): 1900 nM
potency estimated from few doses [36]: 1240 nM
potency estimated from few doses [37]: 203 nM
potency estimated from few doses [38]: 411 nM
potency estimated from few doses [39]: 67.7 nM
potency estimated from few doses [40]: 1720 nM

CN(c1ccc(NC(=O)Nc2c(Cl)cccc2Cl)cc1)c1ccnc(Nc2cccc(CS(C)(=O)=O)c2)n1 [GW809897X]
potency estimated from few doses [41]: 449 nM
potency estimated from few doses ([13]; CATDS: 8.8518013228777503E-2): 271 nM
potency estimated from few doses [42]: 421 nM
potency estimated from few doses [43]: 1010 nM
potency estimated from few doses [44]: 1400 nM
potency estimated from few doses ([17]; CATDS: 0.75020516601315201): 3.04 nM
potency estimated from few doses [45]: 31.6 nM
potency estimated from few doses [46]: 921 nM
potency estimated from few doses [47]: 774 nM
potency estimated from few doses [48]: 1090 nM
potency estimated from few doses [49]: 979 nM
potency estimated from few doses [50]: 224 nM
potency estimated from few doses [51]: 134 nM

Cl.Oc1cccc(-c2nc(-c3ccccc3)[nH]c2-c2ccncc2)c1 [SB-610251-B]
potency estimated from few doses [52]: 2530 nM
potency estimated from few doses [53]: 1570 nM
